# Assay results published in PubChem BioAssay (NCI).
# This is part of a sample that, as a whole, favours compounds with a hit. Of some 83,000 tested, about 20% had one in any assay.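 For each line, cells grew in 96-well plates with the test compound present at a single concentration for 48 hours.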 A number with no mark means an inactive call. The source made the active and inactive calls. How the source made its calls: active means growth percent below 10; inactive means the rest.
# Columns and labels:
# Assay in all cases: NCI-60 one-dose screen, 48 h (100 = growth as untreated, 0 = no growth, -100 = all killed)
# Conditions in all cases: 10 µM unless noted
# [1] = system: SK-MEL-2 melanoma
# [2] = system: EKVX NSCLC
# [3] = system: UO-31 renal
# [4] = system: TK-10 renal
# [5] = system: ACHN renal
# [6] = system: CAKI-1 renal
# [7] = system: A498 renal
# [8] = system: CCRF-CEM leukemia
# [9] = system: MOLT-4 leukemia
# [10] = system: SN12C renal
Compound,growth [1],growth [2],growth [3],growth [4],growth [5],growth [6],growth [7],growth [8],growth [9],growth [10] [%]
COc1ccccc1Nc1nc(-c2cc3cccc(C(F)(F)F)c3oc2=O)cs1,26.8%,36.1%,52%,67.9%,24.6%,9.18% (active),-9.67% (active),7.96% (active),14.9%,–
CN(C)c1ccc(NC(=O)c2ccc(/C=C/C(=O)c3ncc[nH]3)cc2)cc1,92%,73%,37.9%,74%,71.4%,–,94.1%,4.98% (active),27.1%,44.9
O=C1c2c(O)cc(O)cc2-c2c(-c3ccc(O)cc3)oc3cc(O)cc1c23,72.3%,62.2%,12.7%,63.4%,9.27% (active),33%,62.5%,–,–,–
COc1ccc(CN2c3ccccc3Sc3ccccc32)c(C(F)(F)F)c1,3.52% (active),49.9%,45.6%,65.5%,48.7%,32.5%,4.16% (active),10.5%,24%,–
c1ccc2[nH]c(-c3ccc(Nc4nc(N5CCCC5)nc5[nH]ncc45)cc3)nc2c1,-48.1% (active),-8.31% (active),-27.1% (active),-6.9% (active),-58.3% (active),-22.3% (active),94.5%,-29.7% (active),-44.1% (active),–
COc1ccc2c(c1)CC/C(=C\c1cncc(Br)c1)C2=O,95.1%,99.2%,96.5%,85%,84.9%,86.6%,96.5%,13.5%,83.5%,–
COc1ccc(CN2c3ccccc3Sc3ccccc32)cc1O,8.98% (active),36.7%,24.4%,58.3%,41.7%,36.2%,76.4%,8.29% (active),18.4%,–
CCOC(=O)c1sc(Nc2ccc(Cl)cc2)nc1C,-0.883% (active),7.71% (active),-9.64% (active),26.5%,14.3%,10.4%,-32.9% (active),17.8%,10.7%,–
O=c1cc(CSc2nnc(-c3ccc(F)cc3)o2)c2ccc3ccccc3c2o1,87%,88.7%,77.7%,102%,96.7%,91.1%,94.6%,112%,95.9%,–
COc1cccc(-c2nc(SCC(=O)Nc3ccc(C(=O)/C=C/c4ccc(OC)c(OC)c4)cc3)[nH]c(=O)c2C#N)c1,96.6%,87.7%,79.3%,109%,86.6%,88.4%,97.2%,90%,74.8%,–
COc1ccc2c(c1)C(=O)/C(=C/c1ccccn1)CC2,81.3%,92.5%,90%,55.7%,54.1%,74.4%,120%,-6.73% (active),21.5%,–
CC/C=C\C/C=C\C[C@H]1C/C=C2/C(=O)C=C[C@@H]2C/C=C\CCC(=O)O1,-56.9% (active),31.4%,-49.7% (active),7.69% (active),-78.9% (active),14.5%,20.7%,-5.47% (active),2.83% (active),–
C=C1C(=O)O[C@H]2[C@H]1CC/C(COC(=O)NCCc1ccc(OC)c(OC)c1)=C\CC[C@@]1(C)O[C@@H]21,83%,71.5%,43%,36%,8.5% (active),45.2%,81.3%,-8.78% (active),43.6%,–
CCCCC[C@H]1C/C=C2/C(=O)C=C[C@@H]2C/C=C\CCCC(=O)O1,-75.9% (active),-18% (active),-96.5% (active),-59.4% (active),-91% (active),8.56% (active),-61.1% (active),-0.835% (active),-3.81% (active),–
CCOc1ccc(C(C)=O)cc1NC(=O)c1cccc(-c2nnn(CC)n2)c1,-5.73% (active),54.5%,38.4%,64.4%,50.8%,33.1%,-6.01% (active),11.9%,27.8%,–
CCCn1c(=O)[nH]c(N)c([C@H]2c3ccccc3Oc3[nH]c(=O)n(CCC)c(=O)c32)c1=O,92%,93.2%,78.8%,79%,73.6%,86.1%,92.9%,14.3%,39.5%,–
NC(=NCCCOc1ccc(Cl)cc1)Nc1ccc(Cl)cc1,24.1%,44.4%,37%,45.8%,2.74% (active),19.3%,-12% (active),6.02% (active),4.83% (active),–
COc1cc2c(cc1O)CC[C@@H]1[C@@H]2CC[C@]2(C)[C@@H](OCCN(C)C)CC[C@@H]12,25.8%,65.2%,72.3%,85.1%,57.9%,75.3%,40.3%,10.3%,33.9%,–
CC(=O)O[C@H]1C(=O)[C@@]2(C)[C@H]([C@H](OC(=O)c3ccccc3)[C@]3(O)C[C@H](OC(=O)[C@H](OC(=O)CCC(=O)OC4CCC(S/N=C(N)/N=C(\N)N(C)C)CC4)[C@@H](NC(=O)c4ccccc4)c4ccccc4)C(C)=C1C3(C)C)[C@]1(OC(C)=O)CO[C@@H]1C[C@@H]2O (some centres not stated),12.8%,37.3%,47.3%,48.9%,39.7%,25.5%,26.7%,17.5%,22.5%,–
C/C1=C\CC[C@@]2(C)O[C@H]2[C@H]2OC(=O)C(CN3CCN(CC4C(=O)O[C@H]5[C@H]4CC/C(C)=C/CC[C@@]4(C)O[C@@H]54)CC3)[C@@H]2CC1 (some centres not stated),107%,96.8%,96.7%,89.7%,87.1%,94%,114%,58%,84.3%,–
COc1ccc(CN2c3ccccc3Oc3ccccc32)cc1F,10%,60.7%,53.3%,74.2%,81%,59.3%,54.3%,66.7%,42%,–
CC(=O)OC[C@H]1O[C@H](OC(C)=O)[C@H](NC(=O)/C=C/CCl)[C@@H](OC(C)=O)[C@@H]1OC(C)=O,66.6%,94.9%,103%,75%,77.1%,101%,104%,24.6%,81.9%,–
CC(=O)c1cc(C(=O)c2ccc3c(c2)Sc2ccccc2N3)n2ccccc12,20.3%,41.2%,19.9%,59.2%,26.2%,24.1%,-11.9% (active),5.4% (active),13.9%,–
COc1cc(-c2nc(C(=O)NCC(=O)NO)nn2-c2ccc(Cl)cc2)cc(OC)c1OC,95.4%,103%,83.5%,96.9%,98.9%,89.3%,110%,107%,97.4%,–
COc1cc2c(cc1O)CC[C@@H]1[C@@H]2CC[C@]2(C)[C@@H](OCCCN(C)C)CC[C@@H]12,-85.9% (active),0.0282% (active),-79.6% (active),-6.67% (active),-62.8% (active),10.9%,-53.6% (active),-7.19% (active),-21.1% (active),–
Cc1ccc2oc(=O)cc(C3c4ccc([nH]4)C(c4cc(=O)oc5ccc(C)cc45)c4ccc([nH]4)C(c4cc(=O)oc5ccc(C)cc45)c4ccc([nH]4)C(c4cc(=O)oc5ccc(C)cc45)c4ccc3[nH]4)c2c1 (configuration not stated),-73.1% (active),-19.3% (active),-24.7% (active),-22.2% (active),-18.6% (active),-13.6% (active),-81.1% (active),-18% (active),-22.4% (active),–
